Assay results: PubChem BioAssay (NCI)
Several values for one entry are separate records, joined by “and”; a condition that tells them apart may be missing. Equal values may be shown once. Compounds without any hit were thinned out: in the full panel of roughly 79,000, 15% have a hit. Activity calls are given as the source filed them. Cut-off read from the data, not from the text of the source: active = growth inhibition above about 70%; inactive = the rest.

How the values were obtained:
[1] = NCI Yeast Anticancer Drug Screen. Data for the rad50 strain (AID 155);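 note: 0% = growth of vehicle-only cultures of the same strain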; details: S. cerevisiae rad50 strain growth inhibition, active compounds read high; at 50.0 µM unless noted
How it was run: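 Yeast carrying a defined DNA repair defect were exposed to test compounds, and growth was compared with vehicle-treated controls to give percent inhibition.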

[2] = NCI Yeast Anticancer Drug Screen. Data for the mec2-1 strain (AID 157); details: S. cerevisiae mec2-1 strain, active compounds read high; at 50.0 µM unless noted
How it was run: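 Test agents were screened against the mec2-1 yeast strain, with defined DNA repair or cell cycle alteration. Growth was scored as inhibition against vehicle-only controls.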

[3] = NCI Yeast Anticancer Drug Screen. Data for the sgs1 mgt1 strain (AID 161);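 note: 0% = growth of cultures given vehicle only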; details: S. cerevisiae sgs1 mgt1 strain, active compounds read high; at 50.0 µM unless noted
How it was run: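 Genetically altered yeast, compound exposure, growth inhibition relative to vehicle.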

[4] = NCI Yeast Anticancer Drug Screen. Data for the cln2 rad14 strain (AID 165);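 note: 0% = growth equal to vehicle treated cultures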; details: S. cerevisiae cln2 rad14 strain, active compounds read high; at 50.0 µM unless noted
How it was run: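 Growth of compound-exposed yeast (cln2 rad14 genotype) measured and expressed as inhibition relative to vehicle.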

[5] = NCI Yeast Anticancer Drug Screen. Data for the bub3 strain (AID 167); details: S. cerevisiae bub3 mutant strain, active compounds read high; at 50.0 µM unless noted
How it was run: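 Compounds were applied to a genetically altered yeast strain carrying a cell-cycle control defect. Growth inhibition was scored against vehicle-treated controls.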

[6] = NCI Yeast Anticancer Drug Screen. Data for the mlh1 rad18 strain (AID 175); details: S. cerevisiae mlh1 rad18 strain growth inhibition, active compounds read high; at 50.0 µM unless noted
How it was run: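 In this whole-cell yeast screen, a strain with altered DNA damage repair is challenged with compound, and its growth is measured against matched vehicle-treated controls.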

Measured: growth inhibition

Nc1ncnc2c1ncn2C1OC(CSCC(F)(F)F)C(O)C1O (stereo unspecified)
inactive: [1] -4.05% | [2] -11.8% | [3] -8.65% | [4] 26.6% | [5] -7.8% | [6] -11.4%

CC(O)c1ccc[cH-]1.CC(O)c1ccc[cH-]1.[Fe+2] (stereo unspecified)
inactive: [1] -22% | [2] 4% | [3] -5.55% | [4] -33.1% | [5] 28.7% | [6] 5.7%

NN1CCN(CCO)CC1
inactive: [1] -0.1% | [2] -39.6% | [3] -3.3% | [4] 12.2% | [5] -4% | [6] 21.6%

CCCCCCCCCCCCCCCc1ccc(N)c(OC2OC(CO)C(O)C(O)C2O)c1 (stereo unspecified)
inactive: [1] -2.15% and -16.8% | [2] 6.7% and -18.2% | [3] 8.8% and 8.55% | [4] -8.15% and -28.3% | [5] -5.6% and 0.95% | [6] 18.1% and -0.4%

CC1(C)OC1CS(=O)c1ccccc1 (stereo unspecified)
inactive: [1] -6.1% | [2] -5.4% | [3] -14.5% | [4] -17.4% | [5] 5.5% | [6] -42.8%

CCCCN1CC(=O)N2CCCC(c3ccccc3)N2C(=O)C1 (stereo unspecified)
inactive: [1] 7.55% | [2] -0.95% | [3] 17.6% | [4] 15.4% | [5] 10.5% | [6] -3.5%

O=C(Nc1nncs1)c1cnccn1
inactive: [1] -1.85% | [2] -6.3% | [3] 14.2% | [4] -3.15% | [5] 11.3% | [6] -71.5%

Cc1nc2ccccc2c(=O)n1NC(=O)Cc1ccccc1
inactive: [1] -22.6% | [2] -11.1% | [3] -7.45% | [4] 2.2% | [5] -12.4% | [6] -23.1%

COCCOC(=O)c1ccc(C)cc1
inactive: [1] 9.8% | [2] 17.8% | [3] 10.6% | [4] 14.8% | [5] 12.1% | [6] 8.1%

CCCCN(CCCC)CC(C(=O)Nc1ccc([N+](=O)[O-])cc1[N+](=O)[O-])/C(C)=N\NC(=S)NN (stereo unspecified)
inactive: [1] 3.55% | [2] -6.8% | [3] 44.7% | [4] 24.8% | [5] 16.2% | [6] 24.4%

CC1=C(C(=O)Nc2cc(=O)n(C)c(=O)n2C)C(c2ccco2)C(C(=O)Nc2cc(=O)n(C)c(=O)n2C)=C(C)N1
inactive: [1] -0.5% | [2] 17.9% | [3] -10.9% | [4] 13.3% | [5] -4.6% | [6] -0.4%

CC(C)CCC[C@@H](C)C1CCC2[C@@H]3CCC4C[C@@H](CCC=C(c5cc(Cl)c(O)c(C(=O)O)c5)c5cc(Cl)c(O)c(C(=O)O)c5)CC[C@]4(C)C3CC[C@@]21C (stereo partly specified)
inactive: [1] -26.4% | [2] -21.9% | [3] -14.7% | [4] -41% | [5] 8.5% | [6] -45.9%

Nc1nnc2nc(CC(=O)c3ccc(Cl)c(Cl)c3)/c(=C/C(=O)c3ccc(Cl)c(Cl)c3)n12
inactive: [1] 11.5% | [2] 12.3% | [3] -12.3% | [4] 17.2% | [5] 1.7% | [6] -10.2%

O=c1nc2sccn2c2ncccc12
inactive: [1] -18.5% | [2] 5.35% | [3] -11.8% | [4] 46.6% | [5] 10.9% | [6] 16.1%

COC(=O)c1ccc2c(c1)CC1(C2)Cc2cc3c(cc2C1)CCC3
inactive: [1] -19.4% | [2] -19.9% | [3] -17.5% | [4] 9.95% | [5] 12.8% | [6] -12.5%

CCOC(=O)c1c(-c2ccc([N+](=O)[O-])cc2)c(C=O)n(-c2ccccc2)c1C
inactive: [1] 4.2% | [2] -5.45% | [3] -0.55% | [4] -21.8% | [5] 36.9% | [6] 6.7%

CC1CCCN1CCOC(=O)C(c1ccccc1)C1CCCC1 (stereo unspecified)
inactive: [1] -4.65% | [2] 35.5% | [3] 32.1% | [4] -4.7% | [5] 3.3% | [6] 11.2%

C=C1N(c2cc3ccccc3o2)C(=O)OC12CCCCC2
inactive: [1] -37.5% | [2] -2.2% | [3] -8% | [4] 8.8% | [5] -2.55% | [6] 18.9%

N#Cc1nc(C2CC2)oc1N
inactive: [1] -18.7% | [2] -2.65% | [3] -22.9% | [4] 0.35% | [5] -25.2% | [6] 1.65%

O=C(O)CN(CCCN(CC(=O)O)CC(=O)O)CC(=O)O
inactive: [1] -5% | [2] 0.85% | [3] -2.5% | [4] -14% | [5] -7.4% | [6] -30.2%

OCC#CC#CCO
inactive: [1] -3.7% | [2] -7.45% | [3] 8.75% | [4] -1.05% | [5] -15.8% | [6] -1.45%

CCOC(=O)Nc1ccc(F)cc1C
inactive: [1] 14.8% | [2] 5.3% | [3] -7.55% | [4] -4% | [5] 7.3% | [6] -1%

C=CCC(O)CCCCC (stereo unspecified)
inactive: [1] -0.4% | [2] -22.8% | [3] 15.8% | [4] 20.7% | [5] -11.3% | [6] -23.4%

Cc1c(C(=O)C/C(=N/NC(=O)C[n+]2ccccc2)C(=O)Nc2ccccc2)[n+](=O)c2ccccc2n1O
inactive: [1] -37.5% | [2] 0.2% | [3] -40.7% | [4] -0.7% | [5] -15.2% | [6] -31.4%

O=c1c2cncnc2sc2nc3ccccc3n12
inactive: [1] 16.1% | [2] -9.55% | [3] 28.3% | [4] 11.9% | [5] 15.3% | [6] 23.4%

CCN(CC)C(=S)Oc1cc(Cl)c(Cl)cc1Cl
inactive: [1] -5.45% | [2] 3.8% | [3] -5.2% | [4] -2.55% | [5] 18.7% | [6] 21.2%

CNC(CCCCC1CCCCC1)C(=O)O (stereo unspecified)
inactive: [1] 8.2% | [2] 3.4% | [3] 12.1% | [4] -10.8% | [5] -8.2% | [6] -0.2%

CN(C)C(=O)Sc1cccc([N+](=O)[O-])c1
inactive: [1] 9.5% | [2] -14.9% | [3] -21.8% | [4] -38.3% | [5] 10.5% | [6] -25.6%

O=C1c2ccccc2C(=O)N1CN1C(=O)c2ccccc2S1(=O)=O
inactive: [1] 24.1% | [2] 15.6% | [3] 29.4% | [4] 24.2% | [5] 19.4% | [6] 34.9%

COc1ccc(/C(=N/N)C(C)(C)C)cc1
inactive: [1] 5.8% | [2] -2.8% | [3] -7.95% | [4] -15.8% | [5] -1.6% | [6] -1.9%

COc1ccc(NS(=O)c2ccccc2)cc1 (stereo unspecified)
inactive: [1] 10.1% | [2] 1.2% | [3] 3.1% | [4] 6.65% | [5] -2.5% | [6] 7.65%

Nc1cc(C(=O)O)[nH]c(=O)n1
inactive: [1] -23.7% | [2] -18.4% | [3] -20.2% | [4] -70.2% | [5] -18.9% | [6] -10.3%

NC(=S)N/N=C1\CCCc2ccccc21
inactive: [1] 60.8% | [2] 21.2% | [3] 42.3% | [4] 41.9% | [5] 7.15% | [6] 52.8%

CCOC(Cc1ccccc1)OCC
inactive: [1] 20.9% | [2] 19.9% | [3] 18.4% | [4] -0.7% | [5] 10.9% | [6] 12.7%

COc1ccc2[nH]c3cc4c(=O)c5cc(OC)ccc5[nH]c4cc3c(=O)c2c1
inactive: [1] -31.6% | [2] -15.8% | [3] -6.2% | [4] 5.05% | [5] -2.9% | [6] -37.6%

CNC(=O)C(C)NC(=O)C(Cc1ccccc1)NC(=O)c1ccccc1 (stereo unspecified)
inactive: [1] -33% | [2] -52.7% | [3] -6.45% | [4] 15.4% | [5] 5.2% | [6] -11.7%

O=C(COc1cc(Cl)c(Cl)cc1Cl)Nc1ccc(Cl)cc1
inactive: [1] 14.7% | [2] 19.9% | [3] 18% | [4] 17.2% | [5] 17.1% | [6] 11.2%

NC(=O)C1(N2CCCCC2)CCNCC1
inactive: [1] 7.85% | [2] -16.5% | [3] -8.2% | [4] 6.9% | [5] -5.45% | [6] 3.95%

O=S(=O)(NCCSSCCNS(=O)(=O)c1ccccc1)c1ccccc1
inactive: [1] 45% | [2] 17.5% | [3] 51.6% | [4] 16.6% | [5] 23.6% | [6] 34.7%

CCCC(C)C(=O)OCc1ccccc1 (stereo unspecified)
inactive: [1] 16.6% | [2] -9.5% | [3] 5.35% | [4] -13.7% | [5] 6.7% | [6] 5%

CCOC(=O)CN(Cn1cncn1)Cn1cncn1
inactive: [1] 26% | [2] 5.55% | [3] 22.2% | [4] -30.2% | [5] -43.4% | [6] 10.8%
